Test results reported in PubChem BioAssay AID1159580 (chemical genetic matrix, 2015).
Several values for one entry are separate records, joined by “and”; a condition that tells them apart may be missing. Identical values can stand only once. Among all 5,500 compounds or so, about 2,000 (36%) were called active. Not shown: some 18% with an inconclusive outcome. Cut-off read from the data, not from the text of the source: active = normalized growth mostly below about 0.91 (no sharp cut-off); inconclusive = no clear call, values can overlap the other calls; inactive = mostly above about 0.92. The list shows a part of the results.

Test: chemical genetic growth profiling, strain panel (AID 1159580);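 note: tested at 20 µM; growth read once vehicle control cultures reached saturation at 30 °C; 1 = growth at the plate median or of vehicle wells; lower values mean less growth of the strain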
Settings: S. cerevisiae deletion strains, growth OD

Measured: normalized growth

C=CC1=C(C(=O)O)N2C(=O)[C@@H](NC(=O)/C(=N/O)c3csc(N)n3)[C@H]2SC1
inactive: locus YAL013W, strain DEP1, hits give low values 1 | locus YAL021C, strain ccr4, hits give low values 1.01 | locus YAL026C, strain drs2, hits give low values 1.02 | locus YAL030W, strain snc1, hits give low values 1.01 | locus YBL061C, strain skt5, hits give low values 1.03 | locus YBR009C, strain hhf1, hits give low values 1 | locus YBR021W, strain FUR4, hits give low values 1.02 | locus YBR023C, strain chs3, hits give low values 1.02 | locus YBR171W, strain sec66, hits give low values 1.03 | locus YBR229C, strain ROT2, hits give low values 0.992 | locus YBR231C, strain swc5, hits give low values 1.01 | locus YBR279W, strain paf1, hits give low values 1.01 | locus YCL011C, strain gbp2, hits give low values 1.04 | locus YCL016C, strain dcc1, hits give low values 1.03 | locus YCL029C, strain bik1, hits give low values 0.987 | locus YCL061C, strain MRC1, hits give low values 1.04 | locus YCL069W, strain vba3, hits give low values 1.02 | locus YCR088W, strain abp1, hits give low values 1.02 | locus YDL005C, strain med2, hits give low values 1.02 | locus YDL035C, strain GPR1, hits give low values 1.03 | locus YDL040C, strain nat1, hits give low values 1.01 | locus YDL074C, strain BRE1, hits give low values 1.04 | locus YDL101C, strain DUN1, hits give low values 0.991 | locus YDL134C, strain PPH21, hits give low values 0.99 | locus YDL185W, strain tfp1, hits give low values 0.99 | locus YDL192W, strain arf1, hits give low values 0.986 | locus YDR001C, strain nth1, hits give low values 1.02 | locus YDR069C, strain doa4, hits give low values 1.04 | locus YDR101C, strain arx1, hits give low values 0.99 | locus YDR137W, strain rgp1, hits give low values 1.03 | locus YDR150W, strain NUM1, hits give low values 1.01 | locus YDR159W, strain sac3, hits give low values 1.02 | locus YDR162C, strain NBP2, hits give low values 1.03 | locus YDR195W, strain ref2 1 | locus YDR297W, strain sur2, hits give low values 1.03 | locus YDR318W, strain mcm21, hits give low values 1.01 | locus YDR334W, strain swr1, hits give low values 1.02 | locus YDR335W, strain msn5, hits give low values 1.02 | locus YDR388W, hits give low values 0.995 | locus YDR392W, strain spt3, hits give low values 1.01 | locus YDR502C, strain sam2, hits give low values 0.993 | locus YEL003W, strain gim4, hits give low values 1.01 | locus YEL037C, strain rad23, hits give low values 1.02 | locus YEL061C, strain CIN8 (second series), hits give low values 1.01 | locus YEL061C, strain CIN8, hits give low values 1.01 | locus YER015W, strain faa2, hits give low values 1.02 | locus YER016W, strain bim1, hits give low values 1.02 | locus YER110C, hits give low values 0.978 | locus YER111C, strain swi4, hits give low values 1.01 | locus YER155C, strain BEM2 (second series), hits give low values 1.06 | locus YER155C, strain BEM2, hits give low values 0.994 | locus YER167W, strain BCK2, hits give low values 1 | locus YFR010W, strain ubp6, hits give low values 1.03 | locus YGL078C, strain dbp3, hits give low values 0.989 | locus YGL086W, strain mad1, hits give low values 0.999 | locus YGL167C, strain pmr1, hits give low values 1.01 | locus YGL173C, strain kem1, hits give low values 1.04 | locus YGL227W, strain vid30, hits give low values 1.01 | locus YGL240W, strain doc1, hits give low values 1.01 | locus YGL248W, strain PDE1, hits give low values 0.989 | locus YGL253W, strain hxk2, hits give low values 1.01 | locus YGR078C, strain PAC10, hits give low values 1.07 | locus YGR135W, strain pre9, hits give low values 0.991 | locus YGR229C, strain SMI1, hits give low values 1.06 | locus YGR252W, strain gcn5, hits give low values 1 | locus YHR013C, strain ard1, hits give low values 1.08 | locus YHR027C, strain rpn1, hits give low values 1.02 | locus YHR030C, strain SLT2, hits give low values 1 and 0.986 | locus YHR079C, strain IRE1 (second series), hits give low values 0.989 | locus YHR079C, strain IRE1, hits give low values 0.975 | locus YHR094C, strain hxt1, hits give low values 0.991 | locus YHR129C, strain ARP1, hits give low values 0.995 | locus YHR142W, strain chs7, hits give low values 1.01 | locus YHR200W, strain rpn10, hits give low values 0.988 | locus YIL066C, strain RNR3, hits give low values 1.01 | locus YIL073C, strain SPO22, hits give low values 1.04 | locus YIL125W, strain kgd1, hits give low values 0.991 | locus YIR030C, strain dcg1, hits give low values 0.989 | locus YJL092W, strain hpr5, hits give low values 1.02 | locus YJL095W, strain BCK1 (second series), hits give low values 1.01 | locus YJL095W, strain BCK1, hits give low values 1.01 and 0.982 | locus YJL115W, strain asf1, hits give low values 1.05 | locus YJL129C, strain trk1, hits give low values 1.02 | locus YJL134W, strain LCB3, hits give low values 0.995 | locus YJL154C, strain vps35, hits give low values 1.02 | locus YJL164C, strain tpk1, hits give low values 1.04 | locus YJL166W, strain qcr8, hits give low values 1.04 | locus YJL168C, strain set2, hits give low values 0.986 | locus YJL187C, strain SWE1 (second series), hits give low values 0.997 | locus YJL187C, strain SWE1, hits give low values 1.03 | locus YJR043C, strain POL32, hits give low values 1.01
